HSP90 inh: inhibitors of HSP90 luciferase refolding in rabbit reticulocyte lysate; luciferase refolding luminescence, 3 h; inhibition, % at 5.6 µM; actives 0.91% (n = 290,000); AID 1789;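 active = inhibition above the screen-wide mean plus 3 SD, computed separately per campaign, cut at about 16% in these data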;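 note: 0% = DMSO wells and 100% = 60 µM geldanamycin wells; inhibitors lower the luminescence because luciferase stays unfolded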
TWEAK Fn14 block: blocks TWEAK-Fn14 interaction in a reporter cell assay | TWEAK-stimulated Fn14 reporter cells, luciferase luminescence, 8 h | inhibition, % at 10 µM | actives 2% (n = 360,000) | AID 1159606; in the data active = inhibition above about 50%
LGR2 inh: Drosophila LGR2 receptor signaling inhibition; HEK293 LGR2, CRE-luciferase, bursicon-stimulated, 4 h; AID 720647; actives 0.35% (n = 380,000); inhibition, % at 9.99 µM;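 active = drop in luminescence signal, shown as inhibition above about 50% in the replicate tests, limit read from the data, passing the limit was not always enough; inconclusive = probably only some replicates passing the limit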;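 note: agonist challenge used bursicon conditioned medium at about half maximal strength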
aDG glyco act: alpha-DG glycosylation activation; Pro5-aDG cells, alpha-DG glycosylation AlphaScreen (IIH6); 0% Pro5, 100% B10-LARGE cell signal; activation, % at 10 µM; actives 0.22% (n = 360,000);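 active = activation of at least 8% versus controls, or a plate z-score of at least 8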;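 note: Pro5 are CHO cells carrying HIG-tagged alpha-DG that lacks glycosylation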
TROY NFkB inh: TROY signaling inhibition; Q293 LMP1-TROYcd NF-kB luciferase reporter, 4 h; inhibition, % at 10 µM; actives 0.98% (n = 360,000); AID 1347056;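 active = compounds whose plate-normalised and pattern-corrected inhibition of the luciferase reporter signal at the single screening dose is 50% or more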
EBV LMP1 NFkB: inhibitors of Epstein-Barr LMP1-induced NF-kappaB reporter; LMP1-induced NF-kappaB luciferase reporter cells, luminescence; inhibition, % at 12.5 µM; actives 0.69% (n = 350,000); AID 504558; in the data active = inhibition above about 41%; inconclusive = no clear call, values can overlap the other calls;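 note: 0% = neutral control wells and 100% = reference inhibitor control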
* = called active by the depositor; ? = inconclusive; / = not tested or not shown; ! = a repeat was not active. In the library only some 2.6% were active in any assay of this set; here they are far more common.

SMILES | HSP90 inh | TWEAK Fn14 block | LGR2 inh | aDG glyco act | TROY NFkB inh | EBV LMP1 NFkB
COc1ccc2c3c(n(C)c2c1)[C@@H](CO)N(C(C)=O)CC31CN(C(=O)c2cnccn2)C1 | / | / | -4 | / | / | /
COc1ccc(OC)c(CCNC(=O)CCn2nc(C)c3c(C)n(-c4ccccc4)nc3c2=O)c1 | -5 | -16 | 11 | 0 | -3 | 55*
Cc1nc(Nc2nc(CSc3nc4ccccc4[nH]3)cc(=O)[nH]2)nc2ccccc12 | 5 | 92* | 82* | 0 | 46 | 8
CN(C)CC(=O)N[C@H]1CC[C@@H](CC(=O)NCc2ccc(Cl)cc2)O[C@@H]1CO | / | / | 16 | / | / | /
Cc1ccc(-n2ncc3c(N4CCN(c5ccccc5)CC4)ncnc32)c(C)c1 | 2 | 87* | ? | 0 | 50* | 12
CO[C@@H]1CN(C)C(=O)c2ccc(NC(=O)Nc3cccc(F)c3)cc2OC[C@H](C)NC[C@H]1C | / | / | 8 | / | / | /
c1nc(CCO[C@H]2CCCCO2)cc2cc3c(cc12)OCO3 | / | 92* | 91* | 0 | 60* | 39
Nc1nc(-c2ccc(C(=O)O)cc2)cs1 | 2 | -11 | / | 0 | -11 | -3
CO[C@@H]1CN(C)C(=O)c2ccc(NC(=O)Cc3ccccc3)cc2OC[C@@H](C)N(C(C)=O)C[C@H]1C | / | / | -17 | / | / | /
Cc1cccc(-c2nc(=S)c3c(n2Cc2ccco2)CCCC3)c1 | 1 | 50* | -16 | 0 | 11 | -2
CCNS(=O)(=O)c1ccc(CCC(=O)Nc2ccc3c(c2)OCO3)cc1 | -1 | 4 | 6 | 0 | 7 | -10
C[C@H]1CN([C@@H](C)CO)C(=O)c2cccc(NS(=O)(=O)c3cn(C)cn3)c2O[C@H]1CN(C)C | / | / | 9 | / | / | /
COc1ccc(CCNC(=O)c2cc3c(=O)n4cccc(C)c4nc3n(Cc3ccco3)c2=N)cc1OC | 2 | 87* | -13 | 0 | 10 | -4
C[C@H]1CN([C@@H](C)CO)C(=O)c2cccc(NC(=O)Nc3cccc4ccccc34)c2O[C@@H]1CN(C)C(=O)Nc1ccc2c(c1)OCO2 | / | / | -10 | / | / | /
C=CCNc1ncnc2ccccc12 | -2 | 41 | / | 0 | 50* | 4
Cc1ccc(C(=O)Oc2coc(CSc3nnc(NC(=O)C4CC4)s3)cc2=O)cc1C | 4 | 44 | 8 | 1 | 82* | -3
Oc1cc(NCc2cccnc2)ccc1-c1nc2ccccc2o1 | -3 | 103* | / | 0 | -38 | -29
O=C(C1=C[C@@H](c2ccc(Br)cc2)C[C@@H](OCc2ccc(CO)cc2)O1)N1CCN(Cc2ccc3c(c2)OCO3)CC1 | 17* | 25 | / | 0 | 9 | 12
COc1ccc(-c2cc(C(F)(F)F)nc(S(C)(=O)=O)n2)cc1 | 7 | 53* | / | 0 | 47 | 7
Cc1ccc(Cl)cc1NC(=O)COC(=O)C12CC3CC(CC(C3)C1)C2 | 8 | 67*! | / | 0 | 4 | 1
Cc1noc(C)c1NC(=O)N(C)C[C@H]1Oc2ccc(NC(=O)Cc3cn(C)c4ccccc34)cc2C(=O)N([C@@H](C)CO)C[C@H]1C | / | / | 0 | / | / | /
CO[C@@H]1CC[C@@H]2CCOc3c(C#N)cccc3C(=O)N(C)C[C@@H](OC)[C@@H](C)C(=O)N(C)C[C@@H]1O2 | / | / | 2 | / | / | /
CC(OC(=O)/C=C/c1ccc2ccccc2n1)C(=O)Nc1ccc(S(N)(=O)=O)cc1 (configuration not stated) | / | 58* | 10 | 1 | 17 | -25
O=C(Nc1ccccc1NC(=O)c1ccco1)c1ccccc1 | -2 | 10 | 17 | 0 | 16 | -1
O=C1C(Cl)=C(N2CCCCC2)C(=O)C(Cl)=C1c1cnc(N2CCCCC2)s1 | 0 | 51* | / | 0 | 34 | 18
SMILES | HSP90 inh | TWEAK Fn14 block | LGR2 inh | aDG glyco act | TROY NFkB inh | EBV LMP1 NFkB
O=[N+]([O-])c1c(Nc2ccccc2O)cc(Cl)c2nonc12 | 3 | 27 | 38 | 0 | 64* | 79*
CC(=O)NC[C@H]1[C@H](c2ccc(-c3ccccc3F)cc2)[C@@H](CO)N1C(=O)C1CC1 | / | / | -32 | / | / | /
O=S(=O)(Nc1ccc2c(c1)OCCO2)c1cccs1 | 9 | 90* | 8 | 0 | 74* | 13
COCC#Cc1cnc2c(c1)C(=O)N([C@@H](C)CO)C[C@H](C)[C@H](CN(C)Cc1ccc(-c3ccccc3)cc1)O2 | / | / | -8 | / | / | /
O=C(Nc1ccccn1)c1ccc2c(=O)n3c(nc2c1)CCCCC3 | / | 56* | 13 | 0 | 13 | -5
Cc1ccnc(NC(=O)c2cccc(OC(F)F)c2)n1 | -4 | -13 | -5 | 0 | -23 | -17
CC1(C)CC(=O)c2c(-c3cccs3)n[nH]c2C1 | 5 | 55* | / | 0 | 34 | 18
CN(C)CCCC1(c2ccc(F)cc2)OCc2cc(C#N)ccc21 (configuration not stated) | 1 | 0 | 3 | 0 | 5 | 54*
Cc1ccc(-c2nc3c4ccccc4ccn3c2CC2CCCCC2)cc1 | / | -4 | -23 | 4 | -45 | /
Cc1cc(F)ccc1S(=O)(=O)N(C(=O)c1ccncc1)c1ccc(OC(=O)c2ccncc2)cc1 | 2 | 56* | 14 | 0 | 62* | -12
COc1ccc([N+](=O)[O-])cc1NCc1cccc([N+](=O)[O-])c1 | -1 | -10 | -2 | 0 | -5 | -3
Cc1cc(/C=N/NC(=O)c2cccc([N+](=O)[O-])c2)c(C)n1-c1ccc(Cl)cc1Cl | -1 | 95* | / | 0 | / | 6
CO[C@H]1CN(C)C(=O)c2ccc(NC(=O)Nc3ccc4c(c3)OCO4)cc2OC[C@H](C)NC[C@@H]1C | / | / | -19 | / | / | /
CC(=O)Nc1ccc2c(c1)OCCO2 | -1 | 6 | 3 | 0 | 7 | 1
Cc1ccc2[nH]c3c(=O)n(CCN4CCOCC4)cnc3c2c1 | 1 | -29 | -31 | 0 | -14 | -11
O=C(COc1ccccc1)Nc1nccs1 | 10 | 18 | -17 | 0 | -10 | 13
Cc1ccc(S(=O)(=O)Oc2ccc(N3C(=O)C4C5CCC(C5)C4C3=O)cc2)cc1 (configuration not stated) | 3 | 19 | 14 | 1 | 10 | 8
COc1ccc(OCC(=O)N2CCN(c3nnc(-c4ccc(C)cc4)c4ccccc34)CC2)cc1 | 1 | -2 | 59* | 1 | 59* | 21
COc1cccc(C#Cc2ccc3c(c2)O[C@@H](CN(C)C(=O)c2ccccn2)[C@H](C)CN([C@H](C)CO)S3(=O)=O)c1 | / | / | -4 | / | / | /
